Drawing on PubChem BioAssay (NCATS), this text covers Potency and outcome for 20 compounds.

The nature of experiment [1]: Cell Viability - LYMP2-012 (AID 982).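 Note: cellular ATP by luciferase luminescence where a drop means cytotoxicity; cells exposed to compound for one day before reading; nearly all actives have a fitted effect of over 55% in size.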 The following applies: LYMP2-012 lymphoblastoid cell viability qHTS; series mostly up to 92.2 µM.
Experiment [2] in a line: Cell Viability - LYMP2-014 (AID 983). Note: nearly all actives have a fitted effect of over 50% in size. The following applies: LYMP2-014 lymphoblastoid cells, viability qHTS; series mostly up to 92.2 µM. Summed up:
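Decrease in intracellular ATP after 24 hr treatment at 37 C, measured by luciferase luminescence, indicated cytotoxicity. Concentration-response data were fitted with the standard Hill equation to give AC50.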
Background: qHTS replaces the single test concentration by a dilution series.

The nature of experiment [3]: Cell Viability - LYMP2-016 (AID 984).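 Note: cells exposed to compound for 24 hours at 37 °C; nearly all actives have a fitted effect of over 55% in size.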 The following applies: LYMP2-016 lymphoblastoid cell viability, qHTS; series mostly up to 92.2 µM. Summed up: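 Human lymphoblastoid LYMP2-016 cells, 2500 per well, treated with compounds for 24 h at 37 C. Viability read as intracellular ATP by CellTiter-Glo luminescence after 30 min at room temperature; AC50 from Hill fits of concentration-response.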

A short description of experiment [4]: Cell Viability - LYMP2-018 (AID 985).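 Note: compound exposure lasted 24 hr at 37 °C; nearly all actives have a fitted effect of over 50% in size.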 Note: potency is the fitted concentration of half-maximal effect. The following applies: LYMP2-018 lymphoblastoid cells, viability (qHTS); series mostly up to 92.2 µM. An outline of the steps:
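Acute cytotoxicity is scored as a concentration-dependent drop in intracellular ATP after 24 hr exposure of the lymphoblastoid line in complete culture medium, measured by luciferase luminescence. Potency is expressed as AC50 from Hill modelling.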

Experiment [5] is described as follows: Cell Viability - LYMP2-020 (AID 986). Note: nearly all actives have a fitted effect of over 55% in size. The following applies: series mostly up to 92.2 µM. An outline of the steps:
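Acute cytotoxicity in a human lymphoblastoid line is scored as a concentration-dependent fall in cellular ATP after 24 hr at 37 C in complete medium. The positive control is tetraoctylammonium bromide, and potency is given as Hill-fit AC50.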

Experiment [6] can be described thus: Cell Viability - LYMP2-022 (AID 987). Note: nearly all actives have a fitted effect of over 55% in size. Note: potency is the fitted concentration of half-maximal effect. The following applies: LYMP2-022 lymphoblastoid cell viability; series mostly up to 92.2 µM. An outline of the steps: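 Acute toxicity in a human lymphoblastoid line is scored as decreased intracellular ATP after 24 hr compound treatment at 37 C. ATP is measured by CellTiter-Glo luminescence; curves are fitted with the Hill equation to give AC50.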

A short description of experiment [7]: Cell Viability - LYMP2-024 (AID 988). Note: nearly all actives have a fitted effect of over 60% in size. Note: potency is the fitted concentration of half-maximal effect. The following applies: LYMP2-024 lymphoblastoid cell viability; series mostly up to 92.2 µM. An outline of the steps: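 Acute toxicity is measured as concentration-dependent loss of intracellular ATP in a human lymphoblastoid line treated 24 hours at 37 C. Luciferase luminescence quantifies ATP; AC50 values come from standard Hill-equation modelling.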

A short description of experiment [8]: Cell Viability - LYMP2-026 (AID 989). Note: nearly all actives have a fitted effect of over 50% in size. The following applies: LYMP2-026 lymphoblastoid cell viability, qHTS; series mostly up to 92.2 µM. An outline of the steps: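 Concentration-dependent loss of intracellular ATP in human lymphoblastoid cells after 24 hr at 37 C, quantified by luciferase luminescence. AC50 derived from standard Hill equation.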
Experiment [9] in a line: Cell Viability - LYMP1-002 - Assay at 24 hr (AID 993). Note: potency is the fitted concentration of half-maximal effect. The following applies: LYMP1-002 lymphoblastoid cells viability; series mostly up to 92.2 µM. Summed up:
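qHTS, LYMP1-002 lymphoblastoid, 24 h cpd, 37 C, CellTiter-Glo ATP luminescence; AC50 via Hill eq.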

Experiment [10] addresses Alpha-galactosidase A (Homo sapiens) (UniProt P06280). Briefly: Counterscreen for Glucocerebrosidase Inhibitors: qHTS Assay for Human alpha-Galactosidase at pH 4.5 (AID 992). The following applies: purified enzyme, fluorogenic substrate; series mostly up to 76.9 µM. An outline of the steps: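 Quantitative HTS: compounds tested from 0.7 nM up to 77 uM against 2 nM enzyme with 80 uM 4-MU alpha-D-galactopyranoside. The 20 min room-temperature reaction is stopped with 1M NaOH/1M glycine, pH 10.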
For orientation: Counterscreens check selectivity or assay interference.

Molecules are shown by their SMILES. Inconclusive results are not listed. Calls of active or inactive are those of the source. Calls come from the whole dose curve; as a rule, active = well fitted curve in the direction sought with a large enough effect; inconclusive = small, poorly fitted or top-dose-only effect, or another doubt; inactive = no such curve, though single readings can be large; an effect the other way counts as inactive or inconclusive.

Alpha-galactosidase A (Homo sapiens), sequence (P06280 whole entry, looked up): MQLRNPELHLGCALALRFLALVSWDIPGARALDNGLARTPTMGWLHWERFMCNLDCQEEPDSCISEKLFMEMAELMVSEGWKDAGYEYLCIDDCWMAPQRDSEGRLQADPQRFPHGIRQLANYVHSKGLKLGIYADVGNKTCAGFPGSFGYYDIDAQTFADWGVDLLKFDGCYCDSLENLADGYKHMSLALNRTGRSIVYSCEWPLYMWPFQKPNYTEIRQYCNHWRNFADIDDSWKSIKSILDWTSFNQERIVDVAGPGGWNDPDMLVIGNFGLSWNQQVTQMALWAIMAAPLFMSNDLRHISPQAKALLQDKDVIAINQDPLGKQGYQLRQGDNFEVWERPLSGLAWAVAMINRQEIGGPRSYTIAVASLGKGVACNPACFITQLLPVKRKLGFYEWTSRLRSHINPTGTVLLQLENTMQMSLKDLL

In the case of `Nc1nccs1`, the Potency entry in experiment [1], in experiment [2], in experiment [3], in experiment [4], in experiment [5] and in [6] was “inactive” throughout. For the same compound, the Potency entry in experiment [7] and in [9] was “inactive” each time. Moreover, the outcome in [8] was inactive.

With `OB(O)O`, the Potency result in experiment [1], in [2], in [3], in experiment [4], in experiment [5] and in experiment [6] was “inactive” each time. The Potency entry in experiment [7] and in experiment [9] was “inactive” throughout. Also, in [8], the result was inactive.

Take `c1ccc2ccccc2c1`: the Potency result in experiment [1], in [2], in experiment [3], in experiment [4], in [5] and in experiment [6] was “inactive” in each case. For the same compound, the Potency entry in experiment [7] and in experiment [9] was “inactive” throughout. In addition, the result in [8] was inactive.

On to `Cc1cc(C)c(NC(=O)C[C@H](CC(=O)O)c2cccc3ccccc23)c(C(=O)N2CCC3(CCCC3)CC2)c1`, for which the compound was classed as inactive in [10].

With `CC(C)O`, the Potency result in experiment [1], in [2], in experiment [3], in experiment [4], in experiment [5] and in [6] was “inactive” throughout. For the same compound, the Potency result in [7] and in experiment [9] was “inactive” each time. Further, the compound was called inactive in [8].

Regarding `Oc1ccc(/C=C/c2cc(O)cc(O)c2)cc1`, the Potency entry in [1], in experiment [2], in experiment [3], in experiment [4], in experiment [5] and in experiment [6] was “inactive” throughout. Also, the Potency entry in experiment [7] and in experiment [9] was “inactive” each time. Besides, in experiment [8], the compound was called inactive.

Regarding `OCC(O)CO`, the Potency entry in experiment [1], in experiment [2], in [3], in experiment [4], in [5] and in experiment [6] was “inactive” throughout. The Potency entry in [7] and in experiment [9] was “inactive” throughout. Besides, the compound was called inactive in [8].

For the compound `[O-][N+](=Nc1ccccc1)c1ccccc1`, the Potency result in experiment [1], in experiment [2], in [3], in experiment [4], in experiment [5] and in experiment [6] was “inactive” throughout. Besides, the Potency entry in [7] and in experiment [9] was “inactive” in each case. For the same compound, the outcome in [8] was inactive.

With `O.O.O.O.O.O.O.O=S(=O)([O-])[O-].[Co+2]`, the Potency result in [3], in experiment [4] and in experiment [9] was “inactive” each time.

As for `Cc1ncc[nH]1`, the Potency entry in experiment [1], in [2], in experiment [3], in experiment [4], in experiment [5] and in experiment [6] was “inactive” throughout. The Potency entry in [7] and in experiment [9] was “inactive” throughout. The outcome in experiment [8] was inactive.

As for `CC1=CCC2CC1C2(C)C` (centres undefined), the Potency result in experiment [1], in experiment [2], in experiment [3], in experiment [4], in experiment [5] and in experiment [6] was “inactive” in each case. Further, the Potency result in experiment [7] and in [9] was “inactive” in each case. The compound was called inactive in [8].

In the case of `OCl`, the Potency entry in experiment [1], in [2], in experiment [3], in [4], in experiment [5] and in experiment [6] was “inactive” throughout. Moreover, the Potency entry in experiment [7] and in experiment [9] was “inactive” in each case. In experiment [8], the result was inactive.

For `Nc1ncnc2c1ncn2[C@H]1CC[C@@H](CO)O1`, the Potency entry in [1], in experiment [2], in experiment [3], in experiment [4], in experiment [5] and in experiment [6] was “inactive” each time. The Potency entry in experiment [7] and in experiment [9] was “inactive” in each case. Further, in experiment [8], the compound was classed as inactive.

Take `C[C@H](CCC(=O)O)[C@H]1CC[C@H]2[C@@H]3CC[C@@H]4C[C@H](O)CC[C@]4(C)[C@H]3C[C@H](O)[C@]12C`: the Potency entry in [3], in experiment [4], in experiment [5], in [6], in experiment [7] and in [9] was “inactive” each time. Besides, the compound was called inactive in experiment [8].

Turning to `CCOC(C)OCC`, the Potency entry in [1], in [2], in experiment [3], in [4], in experiment [5] and in experiment [6] was “inactive” throughout. Further, the Potency entry in experiment [7] and in experiment [9] was “inactive” in each case. For the same compound, in experiment [8], the outcome was inactive.

Consider `OC[C@H]1O[C@@H]2O[C@H]3[C@H](O)[C@@H](O)[C@@H](O[C@H]4[C@H](O)[C@@H](O)[C@@H](O[C@H]5[C@H](O)[C@@H](O)[C@@H](O[C@H]6[C@H](O)[C@@H](O)[C@@H](O[C@H]7[C@H](O)[C@@H](O)[C@@H](O[C@H]1[C@H](O)[C@H]2O)O[C@@H]7CO)O[C@@H]6CO)O[C@@H]5CO)O[C@@H]4CO)O[C@@H]3CO`, for which the Potency entry in experiment [1], in experiment [2], in [3], in experiment [4], in experiment [5] and in experiment [6] was “inactive” each time. Also, the Potency entry in [7] and in experiment [9] was “inactive” in each case. Also, the compound was classed as inactive in [8].

With `CO`, the Potency entry in experiment [1], in [2], in experiment [3], in experiment [4], in [5] and in experiment [6] was “inactive” throughout. Moreover, the Potency result in [7] and in [9] was “inactive” each time. Also, in experiment [8], the compound was classed as inactive.

As to `O=P(O)(O)O`, the Potency entry in experiment [1], in experiment [2], in experiment [3], in experiment [4], in experiment [5] and in experiment [6] was “inactive” throughout. The Potency result in [7] and in experiment [9] was “inactive” in each case. In [8], the outcome was inactive.

Turning to `C[C@H]1O[C@@H](O[C@H]2[C@@H](O)C[C@H](O[C@H]3[C@@H](O)C[C@H](O[C@H]4CC[C@@]5(C)[C@H](CC[C@@H]6[C@@H]5C[C@@H](O)[C@]5(C)[C@@H](C7=CC(=O)OC7)CC[C@]65O)C4)O[C@@H]3C)O[C@@H]2C)C[C@H](O)[C@@H]1O`, the Potency was 158 nM (active) in experiment [4], 251 nM (active) in experiment [6], 158 nM (active) in [7] and 158 nM (active) in experiment [9].

In the case of `Nc1ccc(N=Nc2ccccc2)c(N)n1`, the Potency result in experiment [1], in [2], in experiment [3], in [4], in experiment [5] and in experiment [6] was “inactive” throughout. For the same compound, the Potency entry in experiment [7] and in experiment [9] was “inactive” throughout. Also, in [8], the compound was called inactive.
